# In ChEMBL document CHEMBL2218924, “A broad activity screen in support of a chemogenomic map for kinase signalling research and drug discovery” (Biochem J, 2013):
# What was measured:
# [1] = molecular target: T1, Serine/threonine-protein kinase 3 (Homo sapiens) (UniProt Q13188); conditions: at 1 µM
# T1 sequence (whole entry): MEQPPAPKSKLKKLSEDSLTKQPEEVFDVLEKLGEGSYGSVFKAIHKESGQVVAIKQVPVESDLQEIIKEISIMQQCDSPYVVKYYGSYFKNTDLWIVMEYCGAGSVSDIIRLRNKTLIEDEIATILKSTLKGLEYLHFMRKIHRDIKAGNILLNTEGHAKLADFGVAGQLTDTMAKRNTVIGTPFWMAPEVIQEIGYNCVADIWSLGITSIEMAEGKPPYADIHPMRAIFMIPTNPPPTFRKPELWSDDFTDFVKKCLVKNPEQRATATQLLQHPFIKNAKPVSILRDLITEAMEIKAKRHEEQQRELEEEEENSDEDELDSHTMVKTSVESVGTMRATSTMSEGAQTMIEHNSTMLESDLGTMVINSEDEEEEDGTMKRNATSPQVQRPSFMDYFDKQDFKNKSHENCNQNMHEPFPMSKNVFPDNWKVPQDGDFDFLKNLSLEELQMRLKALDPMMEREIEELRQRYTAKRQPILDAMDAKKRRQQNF
# [2] = molecular target: T1, Serine/threonine-protein kinase 3 (Homo sapiens); conditions: at 10 µM
# [3] = molecular target: Serine/threonine-protein kinase 24 (Homo sapiens) (UniProt Q9Y6E0); conditions: at 1 µM
# [4] = molecular target: Serine/threonine-protein kinase 24 (Homo sapiens) (UniProt Q9Y6E0); conditions: at 10 µM
# [5] = molecular target: T2, Tyrosine-protein kinase Mer (Homo sapiens) (UniProt Q12866); conditions: at 1 µM
# T2 sequence (whole entry): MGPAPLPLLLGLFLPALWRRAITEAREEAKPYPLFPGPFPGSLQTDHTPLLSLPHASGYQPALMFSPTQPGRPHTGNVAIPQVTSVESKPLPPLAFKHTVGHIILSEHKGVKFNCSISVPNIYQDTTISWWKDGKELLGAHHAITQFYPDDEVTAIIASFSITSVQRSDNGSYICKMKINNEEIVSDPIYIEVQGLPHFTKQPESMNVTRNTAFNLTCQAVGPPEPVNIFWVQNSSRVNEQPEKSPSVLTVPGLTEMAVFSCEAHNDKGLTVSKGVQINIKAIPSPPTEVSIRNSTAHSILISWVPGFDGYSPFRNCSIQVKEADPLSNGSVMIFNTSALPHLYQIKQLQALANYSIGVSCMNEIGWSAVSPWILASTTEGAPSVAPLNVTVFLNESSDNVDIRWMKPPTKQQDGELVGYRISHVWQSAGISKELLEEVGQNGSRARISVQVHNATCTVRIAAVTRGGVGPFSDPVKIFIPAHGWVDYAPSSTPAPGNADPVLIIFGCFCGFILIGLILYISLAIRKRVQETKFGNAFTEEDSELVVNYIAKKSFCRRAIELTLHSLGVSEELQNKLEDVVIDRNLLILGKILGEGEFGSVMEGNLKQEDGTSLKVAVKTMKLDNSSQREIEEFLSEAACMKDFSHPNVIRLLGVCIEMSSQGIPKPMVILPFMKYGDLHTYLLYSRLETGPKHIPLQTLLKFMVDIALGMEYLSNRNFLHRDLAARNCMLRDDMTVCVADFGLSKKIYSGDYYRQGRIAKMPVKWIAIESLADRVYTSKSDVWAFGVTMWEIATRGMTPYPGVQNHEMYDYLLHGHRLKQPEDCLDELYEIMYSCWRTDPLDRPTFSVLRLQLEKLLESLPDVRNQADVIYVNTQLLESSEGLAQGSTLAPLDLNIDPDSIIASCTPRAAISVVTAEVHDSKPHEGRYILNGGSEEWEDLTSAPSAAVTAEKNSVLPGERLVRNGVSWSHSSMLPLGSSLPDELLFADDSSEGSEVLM
# [6] = molecular target: T2, Tyrosine-protein kinase Mer (Homo sapiens); conditions: at 10 µM
# [7] = molecular target: Hepatocyte growth factor receptor (Homo sapiens) (UniProt P08581); conditions: at 10 µM
# [8] = molecular target: T3, Muscle, skeletal receptor tyrosine-protein kinase (Homo sapiens) (UniProt O15146); conditions: at 1 µM
# T3 sequence (whole entry): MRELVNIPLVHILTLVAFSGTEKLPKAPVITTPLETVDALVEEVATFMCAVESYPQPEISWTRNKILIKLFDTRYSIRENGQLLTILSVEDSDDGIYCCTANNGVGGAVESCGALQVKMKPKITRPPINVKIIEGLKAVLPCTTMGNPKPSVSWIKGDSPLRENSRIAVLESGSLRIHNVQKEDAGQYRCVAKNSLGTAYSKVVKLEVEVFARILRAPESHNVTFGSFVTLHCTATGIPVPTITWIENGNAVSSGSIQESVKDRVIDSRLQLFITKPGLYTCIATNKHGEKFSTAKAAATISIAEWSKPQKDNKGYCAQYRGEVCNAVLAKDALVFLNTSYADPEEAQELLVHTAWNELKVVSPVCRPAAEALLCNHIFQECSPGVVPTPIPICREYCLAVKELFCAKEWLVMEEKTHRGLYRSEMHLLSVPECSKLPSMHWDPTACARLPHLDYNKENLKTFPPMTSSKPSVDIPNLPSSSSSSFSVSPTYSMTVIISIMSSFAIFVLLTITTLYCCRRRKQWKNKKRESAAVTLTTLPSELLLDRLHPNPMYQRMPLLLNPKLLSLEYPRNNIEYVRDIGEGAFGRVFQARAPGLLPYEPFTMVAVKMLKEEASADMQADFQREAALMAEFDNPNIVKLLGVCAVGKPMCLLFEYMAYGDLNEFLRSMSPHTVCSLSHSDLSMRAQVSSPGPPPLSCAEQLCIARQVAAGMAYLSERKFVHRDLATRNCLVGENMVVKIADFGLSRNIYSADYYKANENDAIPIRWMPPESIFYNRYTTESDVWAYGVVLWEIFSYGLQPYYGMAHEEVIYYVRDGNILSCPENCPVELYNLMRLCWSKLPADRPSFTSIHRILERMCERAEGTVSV
# [9] = molecular target: T3, Muscle, skeletal receptor tyrosine-protein kinase (Homo sapiens); conditions: at 10 µM
# [10] = molecular target: T4, Serine/threonine-protein kinase Nek11 (Homo sapiens) (UniProt Q8NG66); conditions: at 1 µM
# T4 sequence (whole entry): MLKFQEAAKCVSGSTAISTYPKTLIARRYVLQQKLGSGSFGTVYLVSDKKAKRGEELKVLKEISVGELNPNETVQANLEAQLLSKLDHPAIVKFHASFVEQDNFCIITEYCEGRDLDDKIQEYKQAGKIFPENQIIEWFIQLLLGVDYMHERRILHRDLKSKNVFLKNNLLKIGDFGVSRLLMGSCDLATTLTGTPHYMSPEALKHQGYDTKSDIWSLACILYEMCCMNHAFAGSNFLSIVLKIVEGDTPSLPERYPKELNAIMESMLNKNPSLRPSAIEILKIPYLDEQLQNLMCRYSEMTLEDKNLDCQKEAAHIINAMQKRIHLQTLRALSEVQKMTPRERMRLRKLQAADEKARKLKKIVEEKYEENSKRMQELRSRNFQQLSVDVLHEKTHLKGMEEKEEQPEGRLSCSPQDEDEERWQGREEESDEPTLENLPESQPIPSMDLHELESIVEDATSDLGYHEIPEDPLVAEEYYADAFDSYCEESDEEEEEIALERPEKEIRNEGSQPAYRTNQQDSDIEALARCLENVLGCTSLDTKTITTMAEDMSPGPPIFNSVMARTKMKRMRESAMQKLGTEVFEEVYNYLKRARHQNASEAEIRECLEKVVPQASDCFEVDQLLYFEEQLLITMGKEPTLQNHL
# [11] = molecular target: T4, Serine/threonine-protein kinase Nek11 (Homo sapiens); conditions: at 10 µM
# [12] = molecular target: T5, Serine/threonine-protein kinase Nek2 (Homo sapiens) (UniProt P51955); conditions: at 10 µM
# T5 sequence (whole entry): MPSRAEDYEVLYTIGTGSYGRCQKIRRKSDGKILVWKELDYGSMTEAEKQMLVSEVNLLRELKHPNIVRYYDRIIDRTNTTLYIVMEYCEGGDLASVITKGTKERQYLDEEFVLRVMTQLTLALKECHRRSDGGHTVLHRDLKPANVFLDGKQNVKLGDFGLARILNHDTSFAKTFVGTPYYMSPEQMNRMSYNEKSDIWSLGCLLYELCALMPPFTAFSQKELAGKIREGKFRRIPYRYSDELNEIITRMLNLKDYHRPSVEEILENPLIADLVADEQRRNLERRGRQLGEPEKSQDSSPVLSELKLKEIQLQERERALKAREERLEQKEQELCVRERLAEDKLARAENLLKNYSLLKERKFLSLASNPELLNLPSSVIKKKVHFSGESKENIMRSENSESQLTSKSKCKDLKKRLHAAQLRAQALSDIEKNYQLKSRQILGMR
# [13] = molecular target: T6, Serine/threonine-protein kinase Nek3 (Homo sapiens) (UniProt P51956); conditions: at 10 µM
# T6 sequence (whole entry): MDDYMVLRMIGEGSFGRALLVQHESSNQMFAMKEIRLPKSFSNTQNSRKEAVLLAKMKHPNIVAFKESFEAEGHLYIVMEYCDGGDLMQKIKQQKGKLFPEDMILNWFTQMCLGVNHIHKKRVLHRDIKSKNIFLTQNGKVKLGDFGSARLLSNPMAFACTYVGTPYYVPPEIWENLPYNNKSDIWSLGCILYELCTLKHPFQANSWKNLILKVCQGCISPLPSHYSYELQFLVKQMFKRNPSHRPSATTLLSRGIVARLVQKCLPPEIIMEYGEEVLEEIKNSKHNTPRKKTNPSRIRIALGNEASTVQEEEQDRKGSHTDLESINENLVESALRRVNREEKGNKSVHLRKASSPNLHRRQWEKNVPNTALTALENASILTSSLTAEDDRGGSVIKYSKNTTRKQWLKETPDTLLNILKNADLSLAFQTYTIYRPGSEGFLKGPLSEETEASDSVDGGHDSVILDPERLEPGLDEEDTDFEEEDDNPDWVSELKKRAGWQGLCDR
# [14] = molecular target: Serine/threonine-protein kinase tousled-like 2 (Homo sapiens) (UniProt Q86UE8); conditions: at 1 µM
# [15] = molecular target: Serine/threonine-protein kinase tousled-like 2 (Homo sapiens) (UniProt Q86UE8); conditions: at 10 µM
# [16] = molecular target: MAP kinase-interacting serine/threonine-protein kinase 2 (Homo sapiens) (UniProt Q9HBH9); conditions: at 1 µM
# [17] = molecular target: MAP kinase-interacting serine/threonine-protein kinase 2 (Homo sapiens) (UniProt Q9HBH9); conditions: at 10 µM
# [18] = molecular target: T6, Serine/threonine-protein kinase Nek3 (Homo sapiens); conditions: at 1 µM
# [19] = molecular target: Hepatocyte growth factor receptor (Homo sapiens) (UniProt P08581); conditions: at 1 µM
# [20] = molecular target: T5, Serine/threonine-protein kinase Nek2 (Homo sapiens); conditions: at 1 µM
# Chain of Hepatocyte growth factor receptor (Homo sapiens) (P08581 whole entry): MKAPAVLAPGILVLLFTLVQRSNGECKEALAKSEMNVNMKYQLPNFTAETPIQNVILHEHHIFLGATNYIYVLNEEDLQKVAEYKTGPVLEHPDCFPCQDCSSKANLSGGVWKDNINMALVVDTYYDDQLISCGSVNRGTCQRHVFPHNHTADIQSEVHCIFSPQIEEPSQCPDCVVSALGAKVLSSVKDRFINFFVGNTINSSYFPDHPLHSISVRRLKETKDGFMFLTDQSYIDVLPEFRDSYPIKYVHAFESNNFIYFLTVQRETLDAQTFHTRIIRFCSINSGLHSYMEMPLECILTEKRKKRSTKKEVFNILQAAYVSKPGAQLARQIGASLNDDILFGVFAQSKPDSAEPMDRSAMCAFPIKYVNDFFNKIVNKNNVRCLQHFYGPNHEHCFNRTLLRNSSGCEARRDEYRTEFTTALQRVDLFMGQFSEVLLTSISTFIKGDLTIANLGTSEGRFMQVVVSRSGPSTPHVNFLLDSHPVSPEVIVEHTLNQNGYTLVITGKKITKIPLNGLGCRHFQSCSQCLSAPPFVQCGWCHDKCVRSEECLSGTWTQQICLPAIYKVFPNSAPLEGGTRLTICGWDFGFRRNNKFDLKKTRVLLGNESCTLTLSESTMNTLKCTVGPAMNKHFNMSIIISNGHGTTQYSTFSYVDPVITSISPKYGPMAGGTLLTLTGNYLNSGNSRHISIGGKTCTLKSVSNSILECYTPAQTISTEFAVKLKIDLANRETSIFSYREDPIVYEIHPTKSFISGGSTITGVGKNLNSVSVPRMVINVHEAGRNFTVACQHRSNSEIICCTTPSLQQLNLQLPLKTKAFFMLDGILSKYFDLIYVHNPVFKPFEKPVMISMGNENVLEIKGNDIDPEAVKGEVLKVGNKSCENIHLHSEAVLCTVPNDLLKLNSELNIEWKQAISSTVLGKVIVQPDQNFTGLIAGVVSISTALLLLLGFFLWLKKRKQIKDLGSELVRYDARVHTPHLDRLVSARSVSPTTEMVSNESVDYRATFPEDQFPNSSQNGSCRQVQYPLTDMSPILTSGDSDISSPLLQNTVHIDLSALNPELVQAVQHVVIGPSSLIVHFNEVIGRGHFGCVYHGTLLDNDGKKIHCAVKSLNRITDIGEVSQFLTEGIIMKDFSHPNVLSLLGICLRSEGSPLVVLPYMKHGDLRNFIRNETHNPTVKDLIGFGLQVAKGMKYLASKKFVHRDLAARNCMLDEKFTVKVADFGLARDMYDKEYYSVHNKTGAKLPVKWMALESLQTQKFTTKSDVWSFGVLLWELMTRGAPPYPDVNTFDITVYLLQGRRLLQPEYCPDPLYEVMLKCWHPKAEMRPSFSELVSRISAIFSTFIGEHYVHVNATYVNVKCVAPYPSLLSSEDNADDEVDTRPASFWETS
# Chain of Serine/threonine-protein kinase 24 (Homo sapiens) (Q9Y6E0 whole entry, looked up): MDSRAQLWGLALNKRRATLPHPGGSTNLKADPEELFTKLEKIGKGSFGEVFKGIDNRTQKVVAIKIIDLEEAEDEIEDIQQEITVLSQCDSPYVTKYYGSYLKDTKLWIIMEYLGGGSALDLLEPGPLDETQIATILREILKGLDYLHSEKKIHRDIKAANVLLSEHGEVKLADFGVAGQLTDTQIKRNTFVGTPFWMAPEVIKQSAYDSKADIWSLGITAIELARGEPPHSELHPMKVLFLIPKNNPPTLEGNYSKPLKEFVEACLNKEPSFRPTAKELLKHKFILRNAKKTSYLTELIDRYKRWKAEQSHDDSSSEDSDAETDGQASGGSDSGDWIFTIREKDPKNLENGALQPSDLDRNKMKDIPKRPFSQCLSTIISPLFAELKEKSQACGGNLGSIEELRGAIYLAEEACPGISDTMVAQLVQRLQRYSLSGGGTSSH
# Chain of Serine/threonine-protein kinase tousled-like 2 (Homo sapiens) (Q86UE8 whole entry, looked up): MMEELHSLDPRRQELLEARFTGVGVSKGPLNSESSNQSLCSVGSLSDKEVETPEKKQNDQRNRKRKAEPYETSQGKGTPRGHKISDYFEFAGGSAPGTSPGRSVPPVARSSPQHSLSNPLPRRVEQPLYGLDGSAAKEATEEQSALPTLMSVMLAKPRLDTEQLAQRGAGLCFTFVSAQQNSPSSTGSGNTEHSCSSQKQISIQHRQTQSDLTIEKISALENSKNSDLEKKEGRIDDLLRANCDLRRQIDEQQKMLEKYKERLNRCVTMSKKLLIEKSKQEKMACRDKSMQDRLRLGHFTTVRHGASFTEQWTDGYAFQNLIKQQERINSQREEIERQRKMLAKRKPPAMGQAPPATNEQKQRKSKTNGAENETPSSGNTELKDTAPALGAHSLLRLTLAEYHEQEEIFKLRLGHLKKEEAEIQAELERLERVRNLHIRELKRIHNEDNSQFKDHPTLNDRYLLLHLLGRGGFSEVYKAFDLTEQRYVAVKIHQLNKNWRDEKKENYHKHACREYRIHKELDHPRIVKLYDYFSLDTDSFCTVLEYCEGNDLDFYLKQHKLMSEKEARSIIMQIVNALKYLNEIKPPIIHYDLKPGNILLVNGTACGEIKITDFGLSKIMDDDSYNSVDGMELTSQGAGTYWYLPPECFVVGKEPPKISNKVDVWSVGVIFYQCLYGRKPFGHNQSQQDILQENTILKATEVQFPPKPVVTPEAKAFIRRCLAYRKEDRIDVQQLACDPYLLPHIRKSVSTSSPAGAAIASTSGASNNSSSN
# Chain of MAP kinase-interacting serine/threonine-protein kinase 2 (Homo sapiens) (Q9HBH9 whole entry, looked up): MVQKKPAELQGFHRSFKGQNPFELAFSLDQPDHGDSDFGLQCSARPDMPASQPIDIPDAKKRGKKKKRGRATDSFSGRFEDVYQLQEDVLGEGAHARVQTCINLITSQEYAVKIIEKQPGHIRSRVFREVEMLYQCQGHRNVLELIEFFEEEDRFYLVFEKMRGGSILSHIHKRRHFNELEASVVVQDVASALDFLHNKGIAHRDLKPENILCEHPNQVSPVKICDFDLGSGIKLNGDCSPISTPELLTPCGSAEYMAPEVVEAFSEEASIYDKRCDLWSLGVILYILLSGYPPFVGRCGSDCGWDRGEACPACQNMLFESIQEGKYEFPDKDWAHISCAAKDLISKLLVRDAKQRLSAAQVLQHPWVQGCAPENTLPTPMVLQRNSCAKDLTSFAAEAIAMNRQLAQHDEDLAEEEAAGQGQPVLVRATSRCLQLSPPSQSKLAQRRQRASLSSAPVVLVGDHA
Structure (SMILES),residual activity [1] [%],residual activity [2] [%],residual activity [3] [%],residual activity [4] [%],residual activity [5] [%],residual activity [6] [%],residual activity [7] [%],residual activity [8] [%],residual activity [9] [%],residual activity [10] [%],residual activity [11] [%],residual activity [12] [%],residual activity [13] [%],residual activity [14] [%],residual activity [15] [%],residual activity [16] [%],residual activity [17] [%],residual activity [18] [%],residual activity [19] [%],residual activity [20] [%]
CN(C)CCCn1cc(C2=C(c3c[nH]c4ccccc34)C(=O)NC2=O)c2ccccc21,73,17,27,7,60,11,58,134,74,72,59,105,90,21,2,,,,,
N#Cc1cnc2cnc(NCc3cccnc3)cc2c1Nc1ccc(F)c(Cl)c1,42,4,27,15,,,,93,60,88,79,,46,73,47,98,79,37,,
Cc1ccc(S(=O)(=O)/C=C/C#N)cc1,99,95,86,88,101,108,123,85,96,72,81,90,98,87,89,98,101,90,96,97
COc1ccc(OC)c2c(=S)c3ccccc3[nH]c12,96,93,80,85,99,85,119,89,85,70,54,95,91,84,87,97,77,74,118,98
O=c1c2ccccc2[nH]c(=S)n1CCN1CCC(=C(c2ccc(F)cc2)c2ccc(F)cc2)CC1,120,93,71,69,106,88,89,116,91,106,98,106,42,104,94,112,103,104,136,86
COc1cc2ncnc(Nc3ccc(NC(=O)c4ccccc4)cc3)c2cc1OC,,95,90,,108,59,23,,98,96,103,95,,109,86,98,57,,88,105
COc1cc2ncc(-c3ccccc3)nc2cc1OC,,100,65,71,,62,68,,,87,,100,85,,,,,125,92,94
Cc1cccc(-c2[nH]c(C(C)(C)C)nc2-c2ccc3c(c2)OCO3)n1,,94,79,72,107,97,,98,87,80,107,95,,96,95,,,,,88
O=C1Nc2ccccc2/C1=C1/Nc2ccccc2/C1=N\OCCC(O)CO (stereo not drawn),4,1,27,3,1,-1,37,20,3,41,35,,,38,6,66,44,71,45,
Cn1cc(/C=C2\C(=O)Nc3ccc(S(N)(=O)=O)cc32)c2ccccc21,27,6,69,63,22,16,,69,28,83,90,26,19,87,43,80,72,72,84,79
N#CC(C#N)=C(N)/C(C#N)=C/c1ccc(O)cc1,,,71,67,,,138,,82,75,97,100,,100,95,,50,,,91
O=[N+]([O-])c1ccc(-c2nc(-c3ccc(F)cc3)c(-c3ccncc3)[nH]2)cc1,110,99,83,82,101,107,98,102,92,57,75,100,92,107,101,109,106,90,128,99
Cn1nc2c3c(cccc31)C(=O)c1ccccc1-2,97,,74,69,53,21,84,75,81,48,55,84,91,95,,81,72,74,,95
CC(=O)c1ccc(N2CCOCC2)cc1O,,,70,71,,,,105,81,,,104,77,103,95,105,96,,,84
